Laboratory results taken from PubChem BioAssay (Tox21).
Values joined by “and” are separate entries in the source; they are usually repeats but may differ in a detail not shown here. Identical values can stand only once. Records with an inconclusive call do not appear. A call without a number means that no potency is given here. A structure can be active in one record and inactive in another. Active and inactive are the calls of the source. Unless noted, calls follow the shape of the dose curve; as a rule, active = well fitted curve in the direction sought with a large enough effect in the repeat runs; inconclusive = weak or mixed curves; inactive = no such curve, though single readings can be large; an effect the other way counts as inactive or inconclusive.

What was measured:
[1] = qHTS assay for identifying genotoxic compounds that show differential cytotoxicity against isogenic chicken DT40 cell lines with known DNA damage response pathways - wild type cell line (AID 743012); conditions: DT40 wild type chicken cells viability, CellTiter-Glo, 40 h; series mostly up to 68.4 µM; also: nearly all actives have a fitted effect of over 60% in size; also: potency is read from the fitted curve at half-maximal effect
How it was run: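 Wild-type DT40 cells (300/well) exposed to compounds for 40 hours at 37 C/5% CO2. Viability read by CellTiter-Glo luminescence after 30 min at room temperature.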

[2] = qHTS assay for identifying genotoxic compounds that show differential cytotoxicity against isogenic chicken DT40 cell lines with known DNA damage response pathways - Rev3 mutant cell line (AID 743014); conditions: chicken DT40 Rev3-/- viability, CellTiter-Glo, 40 h; series mostly up to 68.4 µM; also: nearly all actives have a fitted effect of over 55% in size; also: potency is read from the fitted curve at half-maximal effect
[3] = qHTS assay for identifying genotoxic compounds that show differential cytotoxicity against isogenic chicken DT40 cell lines with known DNA damage response pathways - Rad54/Ku70 mutant cell line (AID 743015); conditions: DT40 Rad54/Ku70 mutant viability, CellTiter-Glo, 40 h; series mostly up to 66.8 µM; also: nearly all actives have a fitted effect of over 60% in size; also: potency is read from the fitted curve at half-maximal effect
[4] = qHTS assay to identify small molecule antagonists of the androgen receptor (AR) signaling pathway - cell viability counter screen (AID 743033; also: nearly all actives have a fitted effect of over 45% in size; also: potency is read from the fitted curve at half-maximal effect); conditions: AR-bla HEK293 viability, CellTiter-Glo luminescence, 16 h; series mostly up to 58.5 µM
[5] = qHTS assay to identify small molecule antagonists of the androgen receptor (AR) signaling pathway using the MDA cell line - cell viability counter screen (AID 743041; also: nearly all actives have a fitted effect of over 45% in size; also: potency is read from the fitted curve at half-maximal effect); conditions: MDA-kb2 viability, CellTiter-Fluor, 16 h, cells co-treated with R1881 androgen agonist; series mostly up to 70.3 µM
How it was run: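 R1881-driven MDA-kb2 AR-luc cells, 3,000/well, were dosed with library compounds for 16 h; cell health came from CellTiter-Fluor fluorescence in the reporter wells.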

[6] = qHTS assay to identify small molecule antagonists of the thyroid receptor (TR) signaling pathway - cell viability counter screen (AID 743064); conditions: GH3.TRE-Luc viability, CellTiter-Fluor, 24 h; series mostly up to 70.3 µM; also: nearly all actives have a fitted effect of over 50% in size; also: potency is read from the fitted curve at half-maximal effect
How it was run: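 Viability of T3-stimulated (1 nM final) GH3.TRE-Luc cells is measured by CellTiter-Fluor fluorescence after 23.5 h compound exposure at 37 °C plus 30 min reagent incubation.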

[7] = biological target: Androgen receptor (Homo sapiens) (UniProt P10275); assay: qHTS assay to identify small molecule antagonists of the androgen receptor (AR) signaling pathway (AID 743035; active = well fitted inhibition curve with a large enough effect in the signal ratio in the repeat runs, not every such curve was filed as active; the % refers to the signal ratio); conditions: HEK293 AR-UAS-bla, R1881-stimulated, beta-lactamase FRET, 16 h; series mostly up to 58.5 µM
How it was run: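 HEK293 cells stably carrying UAS-beta-lactamase reporter, 2,000/well, given compounds plus R1881 agonist and incubated 16 h at 37C. LiveBLAzer B/G FRET substrate then added for 2 h at room temperature before fluorescence reading.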

[8] = biological target: Androgen receptor (Homo sapiens) (UniProt P10275); assay: qHTS assay to identify small molecule agonists of the androgen receptor (AR) signaling pathway (AID 743036; active = well fitted activation curve with a large enough effect in the signal ratio in the repeat runs, with a control signal flat, not every such curve was filed as active; the % refers to the signal ratio); conditions: HEK293 AR-UAS-bla GripTite, beta-lactamase FRET ratio, 16 h; series mostly up to 62.4 µM
How it was run: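 Screening used 2,000 AR-bla HEK293 cells per well, treated 16 h at 37C with test compounds in DMSO alongside positive and DMSO-only controls; beta-lactamase activity was then read by LiveBLAzer B/G FRET fluorescence after 2 h at room temperature.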

[9] = biological target: Androgen receptor (Homo sapiens) (UniProt P10275); assay: qHTS assay to identify small molecule agonists of the androgen receptor (AR) signaling pathway using the MDA cell line (AID 743040; also: nearly all actives have a fitted effect of over 20% in size); conditions: MDA-kb2 AR-luc cells, MMTV luciferase, 16 h, stronger effect = higher value; series mostly up to 70.3 µM
How it was run: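 After a 5 h incubation at 37C and 0% CO2, MDA-kb2 reporter cells were dosed with compounds in DMSO and kept 16 h under the same conditions. Luciferase activity was then read as luminescence with ONE-Glo.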

[10] = biological target: Androgen receptor (Homo sapiens) (UniProt P10275); assay: qHTS assay to identify small molecule antagonists of the androgen receptor (AR) signaling pathway using the MDA cell line (AID 743042; also: nearly all actives have a fitted effect of over 55% in size; also: potency is read from the fitted curve at half-maximal effect); conditions: MDA-kb2 AR-luc, MMTV luciferase, R1881 antagonist, 16 h; series mostly up to 70.3 µM
How it was run: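 Antagonist mode: compounds plus R1881 agonist added to MDA-kb2 AR-luc cells, incubated 16 h at 37C. Luciferase reporter luminescence quantified, with multiplexed CellTiter-Fluor readout for cell viability.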

Chain of Androgen receptor (Homo sapiens) (P10275 whole entry, looked up): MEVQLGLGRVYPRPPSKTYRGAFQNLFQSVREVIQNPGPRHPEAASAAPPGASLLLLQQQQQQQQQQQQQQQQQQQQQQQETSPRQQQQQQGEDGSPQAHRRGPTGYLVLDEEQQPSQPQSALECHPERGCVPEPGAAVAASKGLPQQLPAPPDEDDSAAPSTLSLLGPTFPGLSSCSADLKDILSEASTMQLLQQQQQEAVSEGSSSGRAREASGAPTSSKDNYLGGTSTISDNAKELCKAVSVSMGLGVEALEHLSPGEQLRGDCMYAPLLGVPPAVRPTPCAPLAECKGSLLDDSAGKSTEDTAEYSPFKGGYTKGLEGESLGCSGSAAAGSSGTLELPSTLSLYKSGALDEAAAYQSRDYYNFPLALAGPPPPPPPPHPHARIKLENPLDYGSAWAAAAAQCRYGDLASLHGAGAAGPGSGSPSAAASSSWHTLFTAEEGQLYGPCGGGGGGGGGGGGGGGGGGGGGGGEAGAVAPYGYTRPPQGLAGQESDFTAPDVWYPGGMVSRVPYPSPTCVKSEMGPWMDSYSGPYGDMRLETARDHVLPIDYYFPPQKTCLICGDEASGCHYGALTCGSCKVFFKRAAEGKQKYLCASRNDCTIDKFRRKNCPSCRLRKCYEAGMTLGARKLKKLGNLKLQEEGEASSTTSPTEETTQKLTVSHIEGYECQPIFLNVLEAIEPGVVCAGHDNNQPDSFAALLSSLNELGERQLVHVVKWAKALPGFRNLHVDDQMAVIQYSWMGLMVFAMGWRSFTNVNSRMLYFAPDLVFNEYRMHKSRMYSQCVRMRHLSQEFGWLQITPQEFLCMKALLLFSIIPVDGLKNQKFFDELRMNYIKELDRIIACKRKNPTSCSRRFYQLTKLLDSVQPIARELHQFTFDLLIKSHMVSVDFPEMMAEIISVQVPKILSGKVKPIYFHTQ

SMILES	Potency [1]	Potency [2]	Potency [3]	Potency [4]	Potency [5]	Potency [6]	outcome [7]	outcome [8]	outcome [9]	Potency [10]
CC[N+](CC)(CC)CC	inactive	inactive	inactive	inactive	inactive	inactive				
C[C@]12CCC(=O)C=C1CC[C@@H]1[C@@H]2CC[C@]2(C)C(=O)CC[C@@H]12	23.7 µM (active) and 27.3 µM (active)	29.8 µM (active) and 47.7 µM (active) and 54.5 µM (active)	26.6 µM (active) and 42.5 µM (active) and 27.3 µM (active)	inactive	inactive	inactive				
CCNc1nc(Cl)nc(NCC)n1	inactive	inactive	inactive	inactive	inactive	inactive				
O=C(O)C(Cl)(Cl)Cl	inactive	inactive	inactive	inactive	inactive	inactive				
CCCC[n+]1ccccc1	inactive	inactive	inactive	inactive	inactive	inactive				
CCC(=O)C(CC(C)N(C)C)(c1ccccc1)c1ccccc1 (stereo not drawn)	24.4 µM (active) and 41.5 µM (active)	48.8 µM (active) and 60.7 µM (active) and 46.6 µM (active)	43.5 µM (active) and 41.5 µM (active)	inactive	inactive	24.4 µM (active) and 27.1 µM (active) and 33 µM (active)	inactive	inactive	inactive	inactive
O=c1[nH]c(=O)n(Cl)c(=O)n1Cl	inactive	inactive	inactive	inactive	inactive	inactive				
CCCCn1cc[n+](C)c1	inactive	inactive	inactive	inactive	inactive	inactive				
O=c1nc(O)n(Cl)c(=O)n1Cl	inactive	inactive	inactive	inactive	inactive	inactive				
CCOP(=S)(OCC)Oc1ccc2c(C)c(Cl)c(=O)oc2c1	inactive and 17.2 µM (active)	inactive and 19.3 µM (active)	inactive and 17.2 µM (active)	inactive	inactive	inactive				
CCCC[n+]1cccc(C)c1	inactive	inactive	inactive	inactive	inactive	inactive				
CCCC[n+]1ccccc1C	inactive	inactive	inactive	inactive	inactive	inactive				
CCC[N+]1(C)CCCCC1	inactive	inactive	inactive	inactive	inactive	inactive				
CCCC[N+]1(C)CCCCC1	inactive	inactive	inactive	inactive	inactive	inactive				
Oc1ccccc1-c1ccccc1	inactive	inactive	inactive	inactive	inactive	inactive				
CCCCCCCCCCCCOS(=O)(=O)O	inactive	inactive	inactive	inactive	inactive	inactive				
CC(=O)[O][Hg][c]1ccccc1	211 nM (active) and 271 nM (active) and 109 nM (active)	376 nM (active) and 152 nM (active) and 122 nM (active)	237 nM (active) and 152 nM (active) and 86.3 nM (active)	5.35 µM (active) and 1.37 µM (active) and 1.95 µM (active)	5.31 µM (active) and 3.82 µM (active) and 3.06 µM (active)	596 nM (active) and 241 nM (active) and 386 nM (active)			inactive	2.98 µM (active) and 1.92 µM (active) and 2.17 µM (active)
N#CS	inactive	inactive	inactive	inactive	inactive	inactive				
Cc1cc(Cl)ccc1OCC(=O)O	inactive	inactive	inactive	inactive	inactive	inactive	inactive	inactive	inactive	inactive
O=[N+]([O-])c1ccccc1O	inactive	inactive	inactive	inactive	inactive	inactive				
CN(C)[C@@H]1C(=O)C(C(N)=O)=C(O)[C@@]2(O)C(=O)C3=C(O)c4c(O)cccc4[C@@](C)(O)[C@H]3[C@H](O)[C@@H]12	inactive and 68 µM (active) and 43.3 µM (active)	inactive and 43.3 µM (active)	inactive and 48.6 µM (active)	inactive	inactive	inactive				
CCCCn1cc[n+](C)c1C	inactive	inactive	inactive	inactive	inactive	inactive				
Nc1ccccc1	inactive	inactive	inactive	inactive	inactive	inactive				
COc1ccccc1N	inactive	inactive	inactive	inactive	inactive	inactive				

SMILES	Potency [1]	Potency [2]	Potency [3]	Potency [4]	Potency [5]	Potency [6]	outcome [7]	outcome [8]	outcome [9]	Potency [10]
O=C(O)COc1ccc(Cl)cc1Cl	inactive	inactive	inactive	inactive	inactive	inactive				
CCn1cc[n+](C)c1C	inactive	inactive	inactive	inactive	inactive	inactive				
O=C(O)c1nc(Cl)ccc1Cl	inactive	inactive	inactive	inactive	inactive	inactive				
CC(=O)O	inactive	inactive	inactive	inactive	inactive	inactive				
COP(=O)(OC)OC=C(Cl)Cl	9.44 µM (active) and inactive	11.9 µM (active) and inactive	13.3 µM (active) and inactive	inactive	inactive	inactive				
O=C(O)C(Cl)Cl	inactive	inactive	inactive	inactive	inactive	inactive				
CCC[N+]1(C)CCCC1	inactive	inactive	inactive	inactive	inactive	inactive				
CCCCCCCCCCn1cc[n+](C)c1				2.48 µM (active)	872 nM (active) and 559 nM (active) and 193 nM (active)					
CCCCCCCCCCCCCC[P+](CCCCCC)(CCCCCC)CCCCCC	13.7 µM (active) and 6.91 µM (active)	7.73 µM (active) and 6.16 µM (active) and inactive	6.14 µM (active) and 6.16 µM (active) and inactive	982 nM (active) and 3.92 µM (active) and 346 nM (active)		6.14 µM (active) and 5.49 µM (active) and 3.06 µM (active)				
C[N+](C)(C)Cc1ccccc1	inactive	inactive	inactive	inactive	inactive	inactive				
C1CCC(NC2CCCCC2)CC1	inactive	inactive	inactive	inactive	inactive	inactive				
Nc1ccc(-c2ccc(N)c(Cl)c2)cc1Cl	54.5 µM (active)	48.8 µM (active) and 28.6 µM (active) and 54.5 µM (active)	61.4 µM (active) and 50.8 µM (active) and 54.5 µM (active)	inactive	inactive	30.8 µM (active) and 18 µM (active) and 30.6 µM (active)				
Nc1ccc(Cl)cc1	inactive	inactive	inactive	inactive	inactive	inactive				
CC[n+]1ccccc1	inactive and 241 nM (active)	inactive and 171 nM (active)	inactive and 136 nM (active)	inactive and 21.7 µM (active)		inactive and 34.1 µM (active)				
Cc1cc(Cl)ccc1N	inactive	inactive	inactive	inactive	inactive	inactive				
Cc1cc(-c2ccc(N)c(C)c2)ccc1N	inactive	inactive and 34.3 µM (active)	inactive and 60.9 µM (active)	inactive	inactive	inactive				
CCCCCCCCCCCCn1cc[n+](C)c1						4.4 µM (active) [middle of 6 runs]				
COP(=O)(OC)C(O)C(Cl)(Cl)Cl (stereo not drawn)	inactive	inactive	inactive	inactive	inactive	inactive				
CCCCCCCCCCCC(=O)O	inactive	inactive	27.4 µM (active)	inactive	inactive	inactive				
CCCC[n+]1ccc(C)cc1	inactive and 54.2 µM (active)	inactive and 60.8 µM (active)	inactive and 48.3 µM (active) and 60.8 µM (active)	inactive	inactive	inactive and 30.5 µM (active)				
OCCOc1ccccc1	inactive	inactive	inactive	inactive	inactive	inactive				
CCCCCCn1cc[n+](C)c1					31.9 µM (active) [middle of 5 runs]	inactive				
O=C(O)c1ccccc1O	inactive	inactive	inactive	inactive	inactive	inactive				
CC(Cl)(Cl)C(=O)O	inactive	inactive	inactive	inactive	inactive	inactive				
